# About 800 (1.6%) of roughly 50,000 compounds showed an effect of 50% or more. For the sample, strong results were picked, then their nearest neighbours and some compounds at random.
# Molecular target: Bcl-2-like protein 10 (Homo sapiens) (UniProt Q9HD36)
# Assay: Phenotype converters, Bcl-B/TR3 peptide binding displacement, primary biochemical FP (AID 1240);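 note: 0% = Bcl-B with tracer peptide and DMSO and 100% = tracer peptide lacking Bcl-B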
# Conditions: GST-Bcl-B / FITC-TR3 peptide fluorescence polarization; stronger effect = higher value; compound at 3.75 mg/L
# Sequence of Bcl-2-like protein 10 (Homo sapiens) (Q9HD36 whole entry, looked up): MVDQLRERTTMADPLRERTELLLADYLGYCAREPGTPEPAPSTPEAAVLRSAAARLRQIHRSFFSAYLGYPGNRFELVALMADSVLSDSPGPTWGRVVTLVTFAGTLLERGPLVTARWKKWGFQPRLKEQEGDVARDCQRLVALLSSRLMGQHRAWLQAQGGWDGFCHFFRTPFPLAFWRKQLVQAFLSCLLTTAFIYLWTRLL
row,Compound,displacement [%]
1,COc1ccccc1OCCn1cc(/C=C2/SC(=S)N(Cc3ccccc3)C2=O)c2ccccc21,112
2,Cc1ccc(-c2ccccc2)n1-c1ccc(O)c(C(=O)O)c1,20.4
3,Cc1cc(NC(=O)c2cccc(F)c2)ccc1NC(=O)c1ccccc1,-3.3
4,Cc1ccc(/C=C/C(=O)Nc2ccc(C)c([N+](=O)[O-])c2)o1,62
5,CC1=Nc2ccccc2/C1=C\c1sc(=S)n(-c2cccc(F)c2)c1O,-1.7
6,COc1ccc(-c2noc(-c3ccc(C)c([N+](=O)[O-])c3)n2)cc1OC,54.4
7,COc1ccc(CN=Cc2c(O)n(-c3ccc(OC)cc3)c(=O)[nH]c2=O)cc1,-3.4
8,COc1ccc(-n2nnnc2C(=Cc2ccc(N(C)C)cc2)c2nnnn2-c2ccc(OC)cc2)cc1,157
9,O=C(/C=C/c1cccc([N+](=O)[O-])c1)Nc1ccc(-c2nc3ccccc3o2)cc1,-5.2
10,O=C(Nc1nc(-c2ccc(F)cc2)cs1)c1ccc(S(=O)(=O)N2CCCCCC2)cc1,129
11,CC(=O)NC1=NC(=O)/C(=C\c2ccc(Cl)c(Cl)c2)S1,-13.5
12,Cc1ccc(C(=O)/C=C/Nc2ccc(Cl)c(Cl)c2)cc1,126
13,COc1ccc(C(=O)O/N=C(\N)c2ccccc2)cc1,-9.3
14,COc1ccc(NC(=O)CCN2C(=O)/C(=C/c3ccc(F)cc3)SC2=S)cc1,12.3
15,O=C(N/N=C/c1ccc(O)c(O)c1)c1cccc(F)c1,-6.6
16,Cc1ccc(N(CC(=O)O)S(=O)(=O)c2ccc(F)cc2)cc1,8.4
17,CC(=O)Oc1ccccc1/C=C1\C=C(c2ccc(Br)cc2)OC1=O,12
18,O=c1[nH]c(=O)n(-c2cccc(Br)c2)c(O)c1/C=C1\C=Nc2ccccc21,33.4
19,CN(C)c1ccc(-c2ncnn2-c2sc3c(c2C#N)CCCC3)cc1,3.1
20,COc1ccccc1-c1coc2cc(OC(=O)c3ccc(Cl)cc3)ccc2c1=O,-2
21,CC(=O)c1ccc(NC(=O)c2ccoc2C)cc1,94
22,Nc1ncc(-c2ccc([N+](=O)[O-])cc2)cn1,-4.1
23,Cc1ccc(C(=O)Nc2cc(-c3cccc(C)c3)[nH]n2)cc1,6.2
24,CC(=O)N(C1=C(N2CCCCC2)C(=O)c2ccccc2C1=O)c1ccc(C)cc1,11.1

row,Compound,displacement [%]
1,Cc1ccc2nc(-c3ccc(NC(=O)c4ccc(S(=O)(=O)N5CCCC5)cc4)cc3)sc2c1,-1.5
2,CC(=O)CCc1oc2ccc([N+](=O)[O-])cc2c1-c1ccc(C)o1,3.5
3,CS(=O)(=O)N(Cc1ccc(C(=O)Nc2ccc(CC#N)cc2)cc1)c1ccccc1,-7
4,COc1ccc(/C=c2\sc3nc(-c4ccccc4)nn3c2=O)cc1,77.5
5,CCOc1ccc(N(CC(=O)N2CCOCC2)S(=O)(=O)c2ccc(SC)cc2)cc1,-1.3
6,C=CCN1C(=O)/C(=C\c2ccco2)C(C(=O)OC)=C1C,65.4
7,CCc1ccccc1NC(=O)/C(C#N)=C/c1cn(CC(=O)Nc2ccccc2)c2ccccc12,-26.1
8,Cn1c(/C=C/c2c[nH]c3ccccc23)nc2ccccc2c1=O,108
9,COc1ccc2ccccc2c1C=Nc1ccc(C)c(I)c1,-9.7
10,Cn1c(=O)cc2c3c(c(N4CCCC4)ccc31)C(=O)c1ccccc1-2,38.2
11,O=C(O)c1ccc(NC(=O)c2ccc(Cl)cc2)cc1,-3.6
12,O=C(CCCN1C(=O)/C(=C\c2cccs2)SC1=S)Nc1ccc(F)c(Cl)c1,3.9
13,Cn1c2ccccc2c2cc(C3Nc4ccccc4C(=O)N3Cc3ccco3)ccc21 (configuration not stated),10.3
14,Cc1cccn2c(=O)c(C=O)c(N3CCC(C)CC3)nc12,17
15,COC(=O)Cn1cc(/C=C2\C(=O)NC(=O)N(c3cccc(F)c3)C2=O)c2ccccc21,35.8
16,COc1cc(/C=C2\SC(NC(C)=O)=NC2=O)cc2sc(=O)oc12,24.7
17,CCOc1ccc(-n2c(O)c(C=C3C=CC=N3)c(=O)[nH]c2=O)cc1,13.1
18,CC(=O)Nc1ccc(/C=C(/C#N)C(=O)NCc2ccco2)cc1,9.4
19,Cc1cc([N+](=O)[O-])ccc1NCc1cccc(C(F)(F)F)c1,2.6
20,COc1ccc(C=C2C(=O)c3ccccc3C2=O)c(OC)c1,181
21,C=CCN1C(=O)/C(=C\c2ccccc2)C(C(=O)OC)=C1C,-2.2
22,COc1cc(OC)c(/C=C2/SC(NC(C)=O)=NC2=O)cc1Br,138
23,Nc1c(Cc2ccccc2)ccc2c1C(=O)c1ccccc1C2=O,10.3
24,Nc1ccc2nc(SCC(=O)Nc3cccc(C(F)(F)F)c3)sc2c1,-3.3

row,Compound,displacement [%]
1,COc1cc(OC)c([N+](=O)[O-])cc1/C=C1\C=C(c2ccc(Br)cc2)OC1=O,49.1
2,CN1C(=O)/C(=C/c2ccc3c(c2)OCO3)SC1=S,80.3
3,COc1ccc(C(=O)/C=C/Nc2ccccc2F)cc1,5.6
4,O=c1c2ccccc2nc(/C=C/c2ccc([N+](=O)[O-])cc2)n1Cc1ccccc1,118
5,CCc1ccccc1N1C(=O)/C(=C/c2cc(C)n(C)c2C)C(=O)NC1=S,8.1
6,CC(=O)Oc1ccc(/C=C2\C=C(c3ccc(C)cc3)OC2=O)cc1,34.5
7,CCOC(=O)C1=C(O)/C(=C/c2ccc(N(C)C)cc2)SC1=Nc1cccc(Cl)c1,-53.7
8,COc1ccc(NS(=O)(=O)c2cc(C)ccc2C)cc1,2
9,CC(Cc1ccccc1)NC(=O)CC(c1ccccc1)c1ccc(O)c(Cl)c1Cl (configuration not stated),2.6
10,COc1ccc(C)cc1NC(=O)COc1ccc(Br)cc1C,7.7
11,O=C(O)c1ccccc1S(=O)CCO (configuration not stated),6.8
12,COc1cccc(/C=C2/SC(=S)N(CCC(=O)Nc3c(C)n(C)n(-c4ccccc4)c3=O)C2=O)c1,7.7
13,CCN1CCN(CC(O)CN2CCn3c4c(c5cc(C)ccc53)CCCC42)CC1 (configuration not stated),24.7
14,Cc1ccc(CNC(=O)C(=O)NC(C)C)cc1,4.4
15,O=C(COc1ccc(Cl)cc1Cl)N1CCN(C(=O)COc2ccc(Cl)cc2Cl)CC1,2
16,O=C(/C=C/c1ccc(-c2cccc([N+](=O)[O-])c2)o1)c1ccc(F)cc1,3.4
17,CN(C)/C=C1\C(=O)N/C(=C/c2ccc(Br)cc2)C1=O,7.9
18,COc1ccc(/C=C2\C=C(c3ccc(C)cc3)OC2=O)cc1[N+](=O)[O-],6.6
19,Cc1ccc(C2C(C(=O)c3cccs3)=C(O)C(=O)N2c2nncs2)cc1 (configuration not stated),121
20,CCOc1ccc(N2C(=O)NC(=O)/C(=C/c3cc(Br)c(OCC)c(OC)c3)C2=O)cc1,-6.7
21,COc1ccc(N(CC(=O)Nc2ccccc2C)S(C)(=O)=O)cc1Cl,-10.4
22,Cc1ccc(-c2csc(/C(C#N)=C/c3ccsc3)n2)cc1,-5.9
23,CN1CCN(C2=C(Cl)C(=O)N(c3ccc(Br)cc3)C2=O)CC1,15.9
24,CC1=C(C(=O)OC(C)C)C(c2ccc(F)cc2)NC(=O)N1 (configuration not stated),6.9

row,Compound,displacement [%]
1,COc1ccc(C(=O)N2CCN(Cc3ccccc3F)CC2)cc1OC,56
2,C=CCOc1ccc(/C=C2\C(=O)NC(=O)N(c3ccc(Cl)cc3)C2=O)cc1OCC,-4
3,CC1(C)CC(=O)C2=C(C1)Nc1ccccc1NC2c1ccc(-c2ccccc2[N+](=O)[O-])o1 (configuration not stated),-15.9
4,COc1ccc(N2CC(C(=O)N/N=C/c3cccs3)CC2=O)cc1 (configuration not stated),65
5,Cc1cc(C)c(-c2nn(-c3ccccc3)cc2C=O)c(C)c1,10.9
6,O=C(N(c1cccc(C(F)(F)F)c1)C1C=CS(=O)(=O)C1)C(F)(F)F (configuration not stated),14.6
7,NC1=NC(=O)/C(=C\c2ccc(S(=O)(=O)O)cc2)S1,12.8
8,COCCc1nnc(NC(=O)Cc2ccccc2)s1,1.2
9,COC(=O)c1cnn2c1NC(c1ccccc1)CC2C(F)(F)F (configuration not stated),6.5
10,COc1cc(C=C2C(=O)c3ccccc3C2=O)ccc1OCc1ccc(F)cc1,88.7
11,Cc1[nH]c2ccccc2c1/C=N/NC(=O)c1cccc([N+](=O)[O-])c1,0.7
12,COc1cc(-c2ccccc2)nc(N)n1,-5.4
13,CSc1ccc(/C=C(\NC(=O)c2ccc(C)cc2)C(=O)Nc2cccc(F)c2)cc1,127
14,COc1ccc(C)cc1NC(=O)COc1ccc(Cl)cc1C,-5.2
15,O=C(/C=C/c1ccc(S(=O)(=O)Nc2ccccc2)cc1)C1C(=O)c2ccccc2C1=O,31.1
16,O=C(Nc1ccccc1C(=O)O)c1ccc(N2C(=O)C3C4C=CC(C4)C3C2=O)cc1 (configuration not stated),-3.6
17,CCOC(=O)c1c(NC=O)sc2c1CCC/C2=N\O,148
18,COC(=O)c1[nH]cnc1C(=O)Nc1ccc(C)cc1C(=O)c1ccccc1,-1.6
19,CCOc1ccccc1/C=C1\C(=O)NC(=O)N(c2ccc(Br)c(C)c2)C1=O,-7.9
20,Cc1ccc(OCC(=O)O/N=C(\N)Cc2ccc([N+](=O)[O-])cc2)c(C)c1,5.9
21,O=S1(=O)CCC(NC(=S)SCCOc2ccccc2OCCO)C1 (configuration not stated),6.3
22,Cc1cc(N2C(=O)NC(=O)/C(=C\c3ccc(N4CCCCC4)o3)C2=O)ccc1Br,55.5
23,CCOc1ccc(C(=O)Nc2ccc(-c3nc4ccc(C)cc4s3)cc2)cc1,13.3
24,O=C(COc1ccc2ccccc2c1)NCC1CCCO1 (configuration not stated),12.6

row,Compound,displacement [%]
1,O=C(Nc1cccc2nsnc12)c1ccco1,4
2,CC(C)C1=NN2C(=N)/C(=C/c3ccc(Sc4ccc(Cl)cc4)o3)C(=O)N=C2S1,-18.4
3,Cc1ccc(/C=C2\N=C(c3ccc(Cl)cc3)OC2=O)cc1,0
4,CC(=O)Oc1ccc(/C=c2\sc3nc4ccccc4n3c2=O)cc1,28
5,Cc1ccccc1-c1cc(C(=O)N2CCOCC2)c2ccccc2n1,4
6,Cc1ccc(-n2nc3cc(C)c(NC(=O)c4ccccc4)cc3n2)cc1,-4.4
7,CC1CCc2c(nc3ccccc3c2C(=O)O)C1 (configuration not stated),-14.7
8,COc1ccc(N/C=C/C(=O)c2ccco2)cc1,11.7
9,Cc1ccccc1NC(=O)c1c(NC(=O)c2ccccc2Br)sc2c1CCCCC2,76.6
10,CC(C)(C)c1ccc(C2/C(=C(\O)c3ccc(F)cc3)C(=O)C(=O)N2c2nncs2)cc1 (configuration not stated),11.3
11,N#Cc1c(NCc2ccccc2)ccnc1SCc1ccccc1,-4.8
12,COc1cc(/C=C2/SC(=S)N(CC(=O)O)C2=O)ccc1OCc1ccccc1,1.7
13,CCOc1ccccc1NC(=O)/C=C/c1ccc(Cl)cc1,11.4
14,CCOc1cc(/C=C2/SC(=S)NC2=O)ccc1OC,119
15,CCOc1ccccc1NC(=S)NCc1ccccc1,3.9
16,Cc1ccc(C2=NC(=O)/C(=C/c3ccc4c(c3)OCO4)S2)cc1,0.5
17,CCOC(=O)C1=C(C)N=c2s/c(=C\c3ccc(N(CC)CC)o3)c(=O)n2C1c1ccc(OC)c(OC)c1 (configuration not stated),-25
18,O=C1/C(=C\c2ccc(-c3cccc([N+](=O)[O-])c3)o2)SC(=S)N1CCc1ccccc1,114
19,COc1ccc(N2C(=O)c3cccc4c(N5CCNCC5)ccc(c34)C2=O)cc1,37.2
20,CC(Oc1ccc2oc(-c3ccccc3)c(C(=O)O)c2c1)C(=O)O (configuration not stated),59.2
21,CCOC(=O)C1=C(C)N=c2s/c(=C\c3ccccc3Cl)c(=O)n2C1c1ccc(OC)c(OC)c1 (configuration not stated),106

# Source: PubChem BioAssay AID1240 (Sanford-Burnham Center for Chemical Genomics, 2008)
